Consider 48 molecules from PubChem BioAssay AID1347416 (National Center for Advancing Translational Sciences (NCATS), 2020).

Hit rate of the full screen: of about 4,100 compounds, about 1,600 (39%) were called active. Not shown: some 25% with an inconclusive outcome. Some of the results follow. A number with no mark means an inactive call. The call rests on the fitted dose curve; in most records, active means well fitted inhibition curve with a large enough effect; inconclusive means small, poorly fitted or top-dose-only effect; inactive means no such curve, though single readings can be large or run the other way.
On the % scale 0 is the no-effect control and ±100 the full control effect; potency means the concentration at half of the fitted maximal effect.

This assay is described as follows: qHTS Validation assay for Inhibitors of Plasmodium falciparum Dd2 growth in vitro. Further: nearly all actives have a fitted effect of over 70% in size. The conditions noted are these: P. falciparum Dd2 in RBCs, SYBR Green growth, 72 h; series mostly up to 28.7 µM; activity change, negative = inhibition: at the top concentration. In outline: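 P. falciparum Dd2-infected red blood cells (2.5% hematocrit, 0.3% parasitemia) grown 72 h at 37 °C under 5% O2 with compounds in a titration, 29 uM to 0.5 nM final. Growth read as SYBR Green-1 fluorescence after ~16 h lysis; artesunate 300 nM as positive control.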
In general terms: Quantitative high-throughput screening tests each substance at several concentrations.
Take `CCN1CCCC(c2nc3ccc(F)cc3c(=O)[nH]2)C1` (stereo not drawn): the “activity change, negative = inhibition” value was -2.32% [at 43.1 µM].
As to `COc1ccccc1N1CCN(CCCNC(=O)c2cnn(-c3ccccc3Cl)c2C2CCN(C(=O)OC(C)(C)C)CC2)CC1`, the Potency is 2.37 µM (active).
Consider `CCOC(=O)c1[nH]c(C)c(CCC(=O)N2CCN(c3cccc(C)c3C)CC2)c1C`, for which the Potency was 1.33 µM (active).
Same read-out and setting: as for `C=C(C)COc1ccc(-c2ncnc(C(F)(F)F)c2-c2ccc(OC)cc2)c(O)c1`, the figure is 2.99 µM (active); as for `CCOC(=O)c1c(C)[nH]c(C(=O)CSc2nnc(C3CC3)n2N)c1C`, 1.5 µM (active).
Turning to `COc1ccc(O)c(C(=O)c2cnc3c(c2)c(-c2ccc(F)cc2)c(C#N)c(=O)n3C)c1`, the Potency was 5.96 µM (active).
Regarding `Cc1cccc(C(=O)NC2CCN(c3cc(-c4ccc(Cl)cc4)[nH]n3)C2)c1` (stereo not drawn), the “activity change, negative = inhibition” value was -19.2%.
Same read-out and setting: the result for `N#Cc1cccc(S(=O)(=O)N2CC(C(=O)NC3CCCCC3)C3(CCOCC3)C2)c1` (stereo not drawn) reads 11.3%; that for `O=C1NC(=NC2CCCC2)C2(CCN(Cc3ccsc3)C2)N1c1cccnc1` (stereo not drawn), -11.2%.
As to `CCOc1ccc(-c2cn3c(n2)sc2cc(C(=O)NCCCc4ccccc4)ccc23)cc1`, the “activity change, negative = inhibition” value was -30.3%.
The same measure, in the same setting: as for `Cc1ccc(S(=O)(=O)N2CCC(C(=O)NC3CC3)CC2)cc1`, the figure is -28%.
Turning to `Cc1ccc(S(=O)(=O)N2CCN(C(=S)NCc3ccc4c(c3)OCO4)CC2)cc1`, the Potency was 2.37 µM (active).
Take `CCN1CCC(Nc2ccnc3cc(Cl)ccc23)CC1`: the Potency was 0.188 µM (active).
On the same count and under the same terms, as for `N#CC1CCN(C(=O)c2nc(-c3cccc(C(F)(F)F)c3)c3cnccn23)CC1`, the figure is 16.8 µM (active).
In the case of `Cc1nn(C(=O)CCCC(=O)N2CCCC2c2nc(C3CCOCC3)no2)c2ccccc12` (stereo not drawn), the “activity change, negative = inhibition” value is 0%.
As for `CC(C)c1noc(-c2cn(C3CCCN(C(=O)c4ccc(N(C)C)cc4)C3)nn2)n1` (stereo not drawn), the “activity change, negative = inhibition” value is -13.1%.
For `Cc1ccc(-c2nc3n(n2)C(c2ccccc2Cl)C=C(c2ccc(Cl)cc2)N3)cc1` (stereo not drawn), the Potency was 9.44 µM (active).
The same measure, in the same setting: as for `CC(NCc1ccccc1O)C12CC3CC(CC(C3)C1)C2` (stereo not drawn), the figure is 0.0944 µM (active).
Turning to `COc1ccc2[nH]c(C)c(CCN(Cc3cccs3)C(=S)Nc3ccc(F)cc3)c2c1`, the Potency was 4.22 µM (active).
Still for that read-out and setting: as for `CCCCN(CC)CCNC(=O)c1cc2c(-c3ccc(Cl)cc3)nn(C)c2s1`, the figure is 0.668 µM (active).
For `Cc1cc(Cl)ccc1-c1ccc(CNC2CN(C(=O)OC(C)(C)C)C2)cc1`, the “activity change, negative = inhibition” value was 37%.
Still for that read-out and setting: the result for `C[C@@H](c1ccccc1)N1C(=O)[C@@H]2CN(C(=O)c3cccnc3)CCN2C1=O` reads 37.2% [at 43.1 µM].
Turning to `CCC1(O)CCCN(c2ncc(C(C)(C)C(=O)O)c(N3CCOCC3)n2)C1` (stereo not drawn), the “activity change, negative = inhibition” value is 82.3%.
For the molecule `CCOc1ccccc1NC(=O)N1CCC([C@@H]2[C@H](OC)C(=O)N2C(C)C)CC1`, the “activity change, negative = inhibition” value is 20.9%.
For the molecule `CC(C)(C(=O)N1CCN(Cc2ccccc2)CC(O)C1)c1ccccc1` (stereo not drawn), the “activity change, negative = inhibition” value is -5.37%.
As for `COc1ccc(CCN2CCC(Nc3nc4ccccc4n3Cc3ccc(F)cc3)CC2)cc1`, the Potency was 2.37 µM (active).
Regarding `OC(CNCC(c1ccco1)N1CCCCC1)c1ccccc1` (stereo not drawn), the Potency was 5.96 µM (active).
In the case of `Cn1cnc(S(=O)(=O)N2CCCC(Cc3noc(-c4cccnc4)n3)C2)c1` (stereo not drawn), the “activity change, negative = inhibition” value was 19.2%.
Turning to `CCN1CCN(C(=O)c2ccc3c(c2)N(Cc2ccccc2F)C(=O)c2ccccc2S3=O)CC1` (stereo not drawn), the Potency was 0.842 µM (active).
On the same count and under the same terms, the result for `O=C(c1ccc([N+](=O)[O-])o1)N1CCN(c2nc3c(F)cc(F)cc3s2)CC1` reads 5.96 µM (active).
On the same count and under the same terms, the result for `COc1cc(OC)c(NC2=CC(=O)C(=O)c3ccccc32)cc1Cl` reads 2.99 µM (active).
Take `COc1ccc(NC(=O)c2cc3c(N4CCSCC4)nc(C)cn3n2)cc1OC`: the “activity change, negative = inhibition” value was -5.63%.
As to `Brc1ccc(-c2ccnc3nc(-c4cccs4)nn23)s1`, the “activity change, negative = inhibition” value was -16.3%.
Same read-out and setting: as for `O=C(CC1CCCN(c2cnn(CC3CC3)c(=O)c2)C1)NCc1ccccc1` (stereo not drawn), the figure is 8.87%.
With `COc1cc(NS(=O)(=O)c2cnc(N)nc2)cc(OC)c1`, the “activity change, negative = inhibition” value is 0%.
On to `CC(=O)N1CCC([C@@H]2CN(C3CCN(CC(C)C)CC3)C[C@H]2CO)CC1`, for which the “activity change, negative = inhibition” value was 11.4%.
Same read-out and setting: the result for `Cc1ccc(CNC(=O)CCc2c(C)nc3nc(C)nn3c2C)cc1` reads 11.6%; that for `Cc1ccc(-n2nc3c(=O)n(CCCC(=O)NCc4ccccc4F)nc(C)c3c2C)cc1`, 32.8%.
On the same count and under the same terms, as for `O=C(Nc1cccc(-c2nnc3n2CCCC3)c1)c1ccoc1`, the figure is -11.3%.
Turning to `Cn1cc(CC(=O)N2CCCc3ncc(C(=O)Nc4cccnc4)cc32)c2ccccc21`, the “activity change, negative = inhibition” value was -27.4% [at 43.1 µM].
The same measure, in the same setting: the result for `O=[S+]1([O-])NCC2(CCCN(Cc3ccc(OC(F)(F)F)cc3)C2)Nc2ccccc21` (stereo not drawn) reads -25.2%; that for `Cc1ccc(N=Nc2ccc(O)c3ncccc23)cc1`, 62.4%; that for `COc1ccccc1C(=O)N1CCCN(c2nnc3cccc(C)n23)CC1`, 9.24%.
On the same count and under the same terms, the result for `COc1ccc(C(=O)N2CCCC(O)(CN3CCCC3)C2)cc1Cl` (stereo not drawn) reads -13.3%.
`CC(C)C(=O)NC(c1ccc([N+](=O)[O-])cc1)c1c(O)ccc2ccccc12` (stereo not drawn): the Potency was 13.3 µM (active).
On the same count and under the same terms, as for `COc1cc(O)c(C(CCN2CCCCC2)c2ccc3c(c2)OCO3)c(OC)c1` (stereo not drawn), the figure is 1.33 µM (active).
Turning to `CCOC(=O)c1sc2nc3c(SCCC#N)cc(C(=O)c4cc(F)ccc4O)cn3c(=O)c2c1C`, the Potency was 1.68 µM (active).
Regarding `Cc1cc(OC(C)C(=O)NCCc2c[nH]c3ccccc23)c2c(C)cc(=O)oc2c1` (stereo not drawn), the Potency was 2.66 µM (active).
